An excerpt weighted towards active compounds, which were near 21% of everything screened.
RORgamma inh: blocks mouse ROR gamma transcriptional activity; P51450; Drosophila S2 Gal4-RORgamma UAS-luciferase reporter, 20 h; Potency, µM (titrated, usually from 53.6 µM), without a hit: at the highest dose activity change, negative = inhibition, usual class: inhibitors; 310,000 compounds, 5.4% hits; AID 2551; note: potency is the fitted concentration of half-maximal effect; nearly all actives have a fitted effect of over 60% in size
Target sequence (P51450 whole entry, looked up, the tested form may be a part): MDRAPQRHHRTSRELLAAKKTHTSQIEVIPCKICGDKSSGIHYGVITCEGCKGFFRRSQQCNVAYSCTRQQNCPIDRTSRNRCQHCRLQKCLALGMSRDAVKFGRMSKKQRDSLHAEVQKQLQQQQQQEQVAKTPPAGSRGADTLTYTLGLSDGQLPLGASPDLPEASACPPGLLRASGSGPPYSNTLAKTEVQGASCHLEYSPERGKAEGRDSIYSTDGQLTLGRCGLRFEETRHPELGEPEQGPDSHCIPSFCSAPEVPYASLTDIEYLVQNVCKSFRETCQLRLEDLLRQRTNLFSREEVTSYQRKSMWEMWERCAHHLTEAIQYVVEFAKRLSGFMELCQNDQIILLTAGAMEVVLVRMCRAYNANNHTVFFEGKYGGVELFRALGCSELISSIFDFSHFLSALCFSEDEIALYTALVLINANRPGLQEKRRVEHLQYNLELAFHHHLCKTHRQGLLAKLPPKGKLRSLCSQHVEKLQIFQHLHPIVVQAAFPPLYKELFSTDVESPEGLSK
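Stable Schneider cell line, Gal4 DNA-binding domain fused to ROR gamma, UAS-luciferase. Cmpd 1 hr RT → CuSO4 700 uM final → 20 hr RT → luciferase reagent 10 min → luminescence.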
TDP1 cell CPT: DT40-hTDP1 cell growth loss with CPT; AID 686979; Potency, µM (series often up to 46.2 µM), for the others: at the highest dose activity change, negative = growth inhibition, most hits filed as inhibitors; 420,000 compounds, 12% hits; chicken DT40 Tdp1-/-;hTDP1 cells + 20 nM CPT, ATP luminescence, 48 h; note: potency is the fitted concentration of half-maximal effect; nearly all actives have a fitted effect of over 55% in size
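Chicken DT40 Tdp1-/- cells complemented with human TDP1, 400 cells/well, exposed to compounds plus 20 nM camptothecin for at least 48 h at 37 C; viability read as ATP content by CellTiter-Glo luminescence.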
VP16 counter: inhibits Gal4-VP16 luciferase reporter, ROR gamma counter-screen; Drosophila S2 Gal4-VP16 UAS-luciferase, luminescence, 20 h; Potency, µM (doses to about 53.6 µM), inactives show at the highest dose activity, negative = inhibition, hits mostly inhibitors; 310,000 compounds, 3.5% hits; AID 2546;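 note: Gal4-VP16 expression switched on by copper sulfate through the metallothionein promoter; potency is the fitted concentration of half-maximal effect; nearly all actives have a fitted effect of over 50% in size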
IL1B secr inh: blocks inflammasome-driven IL-1 beta release | THP-1 LPS/ATP IL-1B secretion, AlphaLISA, 16 h; stronger effect = lower value | activity change, % at 57.5 µM | 360,000 compounds, 4.7% hits | AID 743279; in the data active = activity change below about -50%; inconclusive = mostly about -30% to -49%
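THP-1 cells pretreated 1 hr with compounds (up to 57.5 uM final), then stimulated with LPS (250 ng/mL final) plus ATP (1.25 mM final); secreted IL-1B measured by AlphaLISA after 16 hr, decreased signal indicating inhibition.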
TDP1 cell noCPT: qHTS for Inhibitors of human tyrosyl-DNA phosphodiesterase 1 (TDP1): qHTS in cells in absence of CPT; DT40 Tdp1-/- hTDP1 cells, no CPT, ATP luminescence, 48 h; Potency, µM (doses to about 46.2 µM), for the others: at the top dose activity change, negative = growth inhibition, actives largely listed as inhibitors; 420,000 compounds, 15% hits; note: potency is the fitted concentration of half-maximal effect; nearly all actives have a fitted effect of over 55% in size
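A cellular qHTS used chicken DT40 cells lacking endogenous Tdp1 but carrying stably transfected human TDP1. Compounds were applied without camptothecin, and cell growth kinetics were judged by ATP-dependent luminescence after ≥48 hr.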
ELG1 DNA repair: ELG1-dependent DNA repair inhibition. HEK293T ELG1-luciferase reporter, luminescence, 16 h; DNA damage induced by 5-fluorouridine. Potency, µM (top dose mostly 46.1 µM), for inactives: at the highest dose activity change, negative = inhibition, most hits filed as inhibitors. 330,000 compounds, 2.3% hits. AID 504467; note: potency is the fitted concentration of half-maximal effect; nearly all actives have a fitted effect of over 55% in size
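Overnight (16 hr) co-exposure of 2,000 cells/well to 5-fluorouridine and compound at 37 °C preceded detection. Luciferase was quantified via ONE-Glo luminescence; loss of signal denotes inhibition.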
* = called active by the depositor; i = inactive; ? = inconclusive; / = no result shown; [ ] = another dose, or the depositor's remark. Unless noted, calls come from the whole dose curve; as a rule, active = well fitted curve in the direction sought with a large enough effect; inconclusive = small, poorly fitted or top-dose-only effect, or another doubt; inactive = no such curve, though single readings can be large; an effect the other way counts as inactive or inconclusive. % is set by controls: 0 for no effect and ±100 for the full control effect.

SMILES	RORgamma inh	TDP1 cell CPT	VP16 counter	IL1B secr inh	TDP1 cell noCPT	ELG1 DNA repair
O=C(NCc1cccnc1)c1cc2nc(-c3cccs3)cc(C(F)(F)Cl)n2n1	1%	?	-13%	-67*	?	?
CCCCn1nnnc1C(c1ccccc1)N1CCN(C(=O)c2ccco2)CC1 (stereo unspecified)	/	-5%	/	20	-20%	/
COc1ccc(N2CCN(C(c3ccccc3F)c3sc4nc(-c5ccco5)nn4c3O)CC2)cc1 (stereo unspecified)	/	-21%	/	/	-16%	/
CCOC(=O)c1c(C)n(-c2ccccc2)c2ccc(OC(=O)c3cccc(Cl)c3)cc12	/	?	/	/	26µM*	/
Nc1nc(N)c(Cc2ccc(Cl)cc2Cl)c(N)n1	24%	26µM*	-21%	-6	23µM*	?
Cc1cc(C)c(C#N)c(Sc2nc(C)c([N+](=O)[O-])c(C)c2C#N)n1	/	3.7µM*	/	?	5.8µM*	/
CSc1nc2ccc(Nc3nc(N4CCOCC4)nc(N4CCOCC4)n3)cc2s1	?	23µM*	/	/	16µM*	5.2µM*
COc1ccc(C#CC2C=CC(Oc3cc(C)cc(C)c3)C(CO)O2)cc1 (stereo unspecified)	3%[10 µM]	/	-4%[10 µM]	/	/	/
CCN(CC)CCn1c2c(c(SCC(=O)Nc3ccccc3Cl)nc1=O)CCC2	/	-2%	/	-52*	-6%	-3%
CCOC(=O)[C@]12CCC=C1N(Cc1ccc3c(c1)OCO3)C(=O)[C@H](CC(=O)NCC1CCCCC1)C2	/	?	/	0	?	/
CSc1ccc(Cc2ccc(Cl)cc2Cl)nn1	14%	-13%	-2%	-14	-13%	?
CCCOc1ccc(C(=O)c2nc3c(n2O)CCCCC3)cc1	14%	-26%	20µM*	-13	?	3%
CCN(CC)S(=O)(=O)c1ccc(/C=C/C(=O)Nc2ccc(N3CCOCC3)cc2)cc1	36%	?	1%	-7	21µM*	5.2µM*
COc1ccc(-c2noc(N3CCC(C(=O)N4CCN(c5ccccc5F)CC4)CC3)n2)cc1	/	?	/	/	5.2µM*	/
C[C@@H]1CN([C@H](C)CO)C(=O)c2cc(NC(=O)Nc3ccc(C(F)(F)F)cc3)ccc2O[C@H]1CN(C)C(=O)Nc1ccc(F)cc1	/	?	/	-61*	?	/
C=CCNC(=O)c1n[nH]c2c1CC(C(C)(C)CC)CC2 (stereo unspecified)	/	?	/	-2	?	-21%
Cc1cc(C(F)F)nn1CC(=O)NC1C(=O)N2C(C(=O)O)=C(CSc3nnnn3C)CSC12 (stereo unspecified)	-15%	3%	-4%	32	1%	-1%
CC(C)CN1CCC2(CC1)CCN(C(=O)c1ccco1)CC2	2%	4%	-3%	/	-16%	/
C=CCOC(=O)N[C@H](/C(C(=O)OC)=C(\C)NCc1ccccc1)c1cccc(OC)c1	-16%	/	3%	/	/	/
N#Cc1c(N)oc(-c2ccccc2)c1-c1ccccc1	26%[10 µM]	-6%	-1%	-4	-13%	-4%
C=CCn1c(SCC(=O)c2[nH]c(C)c(C(=O)OC)c2C)nc2scc(-c3ccc(OC)c(OC)c3)c2c1=O	2%	16µM*	?	7	8.2µM*	-8%
O=C(O)/C=C/C(=O)c1ccc2c(c1)CCc1ccccc1-2	/	4.1µM*	/	-104*	3.7µM*	?
O=C1CN(C(=O)c2ccc(S(=O)(=O)N3CCCC3)cc2)C(c2ccccc2)c2cc(Br)ccc2N1 (stereo unspecified)	/	15µM*	/	/	?	/
Cc1ccc(N(CC(=O)NCc2ccco2)C(=O)CNS(=O)(=O)c2ccc(F)cc2)c(C)c1	4%	-7%	1%	-95*	-15%	1%
Cc1ccc(-n2nc(C)c(C(=O)Nc3cccc(C(=O)NC4CC4)c3)n2)c(C)c1	/	12µM*	/	-28	8.2µM*	?
O=C(NC1CCCCCC1)C(=S)N1CCOCC1	12%	?	-3%	-7	16µM*	15%
